The entries come from a sample that favours hits as a whole.
HT1080NT lethal – kills 2HG-producing HT-1080-NT fibrosarcoma cells | HT-1080-NT fibrosarcoma viability, CellTiter-Glo ATP luminescence, 48 h | Potency, µM (titrated, usually from 46.1 µM), for the others: top-dose activity, negative = less viability, usual class: cytotoxic | 1.6% of 360,000 active;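 further: NT is the 2HG producing partner of a matched IDH1 knockdown line; potency means the concentration at half of the fitted maximal effect; 0% = DMSO-treated cells and -100% = media-only wells without cells; nearly all actives have a fitted effect of over 55% in size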
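Compounds were tested in concentration-response format on HT-1080-NT cells for 48 hours at 37 degrees C. Cell viability came from CellTiter-Glo luminescence; curves were classified by r2, response magnitude and activity.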
DT40 TDP1 CPT – growth inhibition of DT40 Tdp1-/-;hTDP1 cells with camptothecin (screen for TDP1 inhibitors) | Potency, µM (highest dose often 46.2 µM), inactives show top-dose activity change, negative = growth inhibition, actives largely listed as inhibitors | AID 686979 | chicken DT40 Tdp1-/-;hTDP1 cells + 20 nM CPT, ATP luminescence, 48 h | 12% of 420,000 active; further: potency means the concentration at half of the fitted maximal effect; nearly all actives have a fitted effect of over 55% in size
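Chicken DT40 Tdp1-/- cells complemented with human TDP1, 400 cells/well, exposed to compounds plus 20 nM camptothecin for at least 48 h at 37 C; viability read as ATP content by CellTiter-Glo luminescence.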
HT1080 IDH1KD tx – HT-1080 IDH1 knockdown cell toxicity (counter line); Potency, µM (series often up to 46.1 µM), for the others: top-dose activity, negative = toxicity, hits mostly cytotoxic; 2% of 360,000 active; HT-1080 IDH1 knockdown viability, ATP luminescence, 48 h;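 further: potency means the concentration at half of the fitted maximal effect; 0% = DMSO wells and -100% = cell-free medium wells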
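Cytotoxicity counter-line: IDH1KD HT-1080, 48 h, CellTiter-Glo. Curves classed by r2, magnitude and activity.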
DT40 TDP1 no CPT – qHTS for Inhibitors of human tyrosyl-DNA phosphodiesterase 1 (TDP1): qHTS in cells in absence of CPT. DT40 Tdp1-/- hTDP1 cells, no CPT, ATP luminescence, 48 h. Potency, µM (highest dose often 46.2 µM), inactives show at the top dose activity change, negative = growth inhibition, usual class: inhibitors. 15% of 420,000 active; further: potency means the concentration at half of the fitted maximal effect; nearly all actives have a fitted effect of over 55% in size
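Chicken DT40 Tdp1-/- cells stably complemented with human TDP1 were seeded at 400 cells/well with DMSO in place of 20 nM camptothecin. After compound pinning, cells grew at least 48 hr at 37 °C; viability read by CellTiter-Glo luminescence.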
IL-1B inflam inh – inflammasome signaling inhibition, IL-1 beta readout | THP-1 LPS/ATP IL-1B secretion, AlphaLISA, 16 h; stronger effect = lower value | activity change, % at 57.5 µM | 4.7% of 360,000 active | AID 743279; in the data active means activity change below about -50%; inconclusive means mostly about -30% to -49%
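THP-1 cells pretreated 1 hr with compounds (up to 57.5 uM final), then stimulated with LPS (250 ng/mL final) plus ATP (1.25 mM final); secreted IL-1B measured by AlphaLISA after 16 hr, decreased signal indicating inhibition.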
ALOX12 inh – ALOX12 (human) lipoxygenase inhibition; P18054; purified 12hLO, xylenol orange hydroperoxide absorbance; Potency, µM (titrated, usually from 108 µM), inactives show top-dose activity change, negative = inhibition, hits mostly inhibitors; 1.1% of 580,000 active; further: potency means the concentration at half of the fitted maximal effect
Target sequence (P18054 whole entry, looked up): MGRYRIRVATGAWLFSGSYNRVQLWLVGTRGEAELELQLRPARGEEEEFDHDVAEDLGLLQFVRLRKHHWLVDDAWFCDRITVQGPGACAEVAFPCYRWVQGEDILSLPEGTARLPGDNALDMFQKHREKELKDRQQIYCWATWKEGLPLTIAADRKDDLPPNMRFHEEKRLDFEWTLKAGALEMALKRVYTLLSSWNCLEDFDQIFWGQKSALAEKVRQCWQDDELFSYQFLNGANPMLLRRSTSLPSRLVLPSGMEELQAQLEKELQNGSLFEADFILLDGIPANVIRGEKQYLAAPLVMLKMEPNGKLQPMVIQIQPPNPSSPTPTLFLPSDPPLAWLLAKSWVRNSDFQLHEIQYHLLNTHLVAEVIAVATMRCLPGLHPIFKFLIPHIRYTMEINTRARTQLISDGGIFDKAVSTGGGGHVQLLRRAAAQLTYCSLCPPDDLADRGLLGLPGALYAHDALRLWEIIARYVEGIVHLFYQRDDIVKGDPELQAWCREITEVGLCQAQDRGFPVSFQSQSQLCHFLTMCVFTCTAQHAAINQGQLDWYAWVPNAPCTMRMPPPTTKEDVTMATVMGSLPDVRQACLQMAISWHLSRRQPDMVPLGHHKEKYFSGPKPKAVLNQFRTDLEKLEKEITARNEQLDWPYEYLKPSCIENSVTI
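Purified human 12hLO at 150 nM in 25 mM Hepes, 0.01% Triton X-100, pH 7.0, preincubated 15 min at room temperature with compound. Reaction started with 40 uM arachidonic acid, 30 min at room temperature. Hydroperoxide measured by Fe-xylenol orange, 573/405 nm absorbance ratio.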
Active calls of the source: *; i = inactive; ? = inconclusive; / = no result shown; [ ] = remark or other dose. Unless noted, the call rests on the fitted dose curve; in most records, active means well fitted curve in the direction sought with a large enough effect; inconclusive means small, poorly fitted or top-dose-only effect, or another doubt; inactive means no such curve, though single readings can be large; an effect the other way counts as inactive or inconclusive. Unless noted, on the % scale 0 is the no-effect control and ±100 the full control effect.

SMILES | HT1080NT lethal | DT40 TDP1 CPT | HT1080 IDH1KD tx | DT40 TDP1 no CPT | IL-1B inflam inh | ALOX12 inh
CCN(C[C@H]1N[C@@](Cc2ccccc2)(C(=O)OC)[C@H]2C(=O)N(Cc3ccccc3)C(=O)[C@@H]12)S(=O)(=O)c1ccc(C)cc1 | 15% | 16µM* | 4% | 21µM* | -25 | -17%
COC(=O)Cn1c(N)[n+](Cc2ccccc2)c2ccccc21 | 1% | 7% | 2% | 0% | 0 | 4%
CCOC(=O)c1csc(NC(=O)CSc2nnnn2-c2ccc(OC)cc2)n1 | ? | ? | -4%[9.24 µM] | ? | 26 | 6%
C[C@H](CO)N1C[C@H](C)[C@@H](CN(C)S(=O)(=O)c2ccccc2)Oc2c(NC(=O)C3CCCCC3)cccc2C1=O | -3% | ? | -7% | 23µM* | 13 | -3%
CC1=NN(C(N)=S)C(=O)C1N=Nc1ccc(O)cc1 (configuration not stated) | -14% | -20% | -22% | 26µM* | 49 | ?
CCc1cc(-c2[nH]ncc2-c2ccc([N+](=O)[O-])cc2)c(O)cc1OC | -5% | ? | -3% | ? | ? | /
Cc1c(Cl)ccc2sc(NC(=O)c3ccc(S(=O)(=O)N4CCCc5ccccc54)cc3)nc12 | / | ? | / | 18µM* | / | ?
CCN(CC)S(=O)(=O)c1cccc(-c2nnc(SCCOc3ccc(Cl)cc3)o2)c1 | -3% | 23µM* | ? | ? | -10 | -1%
CCN(CC)S(=O)(=O)c1ccc2oc(C(=O)NC3CCCc4ccccc43)c(C)c2c1 (configuration not stated) | -21% | 15µM* | -3% | 10µM* | -1 | -10%
COc1ccc(Br)cc1CNC(=O)Cn1ncn2nc(-c3cccs3)cc2c1=O | / | 12µM* | / | 13µM* | / | -21%
C=CCNc1oc(COc2ccc(Br)cc2)nc1C#N | / | / | / | / | / | -17%
CCOC(=O)[C@]12CCC=C1N(Cc1ccc(Cl)cc1Cl)C(=O)[C@H](CC(=O)N1CCCC1)C2 | 1% | 16µM* | -21% | 15µM* | -19 | ?
O=S(=O)(c1cccc2ccccc12)N1CCN(c2ccc(F)cc2)CC1 | / | / | / | / | / | -11%
O=C(NCc1cccs1)c1ccc2nccn2c1 | / | / | / | / | / | 24%[176 µM]
O=C(c1cccs1)N(Cc1ccncc1)C1CC1 | / | / | / | / | / | -1%
CCOC(=O)C1(C)C(C(=O)OC)=C(c2ccc(OC)cc2)c2ccccc2N1C(=O)OC (configuration not stated) | 7% | 21µM* | 3% | 13µM* | -18 | ?
N#CC1=C(N)OC2=C(C1c1ccccc1Cl)S(=O)(=O)N(Cc1ccc(F)cc1)c1ccccc12 (configuration not stated) | / | / | / | / | / | -6%
CCCCOc1ccc(/C=C(\C#N)C(=O)NC2CC2)cc1 | 1% | ? | 15% | 29µM* | -17 | ?
O=C(Nc1cc(F)ccc1F)c1cnc(N2CCCCC2)c2ccccc12 | / | / | / | / | / | -16%
COC(=O)C1=C(C)N(CCc2ccccc2)C(=O)C1(NS(=O)(=O)c1ccc(NC(C)=O)cc1)C(F)(F)F (configuration not stated) | 10µM* | -22% | 6.3µM* | ? | -1 | -14%
Cc1ccc2nc(NC(=O)CSc3nncc(=O)n3N)sc2c1 | -3% | ? | 8% | 16µM* | 2 | -11%
O=C([C@@H]1C[C@H](Oc2ccccc2)CN1C(=O)c1ccncc1)N1CCCC1 | / | / | / | / | / | 17%
CCc1ccccc1NC(=O)c1nc(-c2ccccc2)oc1C | / | / | / | / | / | 5%
CCOc1ccc(CCNC(=O)c2ccc(Cl)c(S(=O)(=O)N3CCOCC3)c2)cc1OCC | -10% | 21µM* | -6% | 23µM* | 34 | -21%
CC(C)c1noc(-c2cn(C3CCN(C(=O)c4ccc(C#N)cc4)C3)nn2)n1 (configuration not stated) | / | / | / | / | / | 11%
SMILES | HT1080NT lethal | DT40 TDP1 CPT | HT1080 IDH1KD tx | DT40 TDP1 no CPT | IL-1B inflam inh | ALOX12 inh
CCN1CCSc2ccc(C(=O)NC(C)c3ccccc3)cc21 (configuration not stated) | / | 18µM* | / | 23µM* | / | -9%
CCOc1ccc(S(=O)(=O)Nc2cc(OC)c(OC)cc2C(=O)O)cc1 | 12% | -9% | 20% | 2% | 17 | ?
Cc1nc(-c2ccccc2Cl)sc1C(=O)N[C@H](CC(C)C)C(=O)O | / | / | / | / | / | -9%
COc1ccc(NC(=O)N(C)[C@H]2C[C@H]3c4[nH]c5ccc(-c6cccc(C)c6)cc5c4CCN3C[C@H]2[C@H](C)O)cc1 | 23µM* | ? | ? | 16µM* | -29 | /
Cc1occc1C(=O)N1CCC2(CC1)N=C(CC(C)C)NC2=O | / | / | / | / | / | 23%
CC(C(=O)Nc1ccc2[nH]c(=O)[nH]c2c1)N(C)Cc1ccc(Cl)c(Cl)c1 (configuration not stated) | / | / | / | / | / | -11%
Cc1ccc(C)c(N2CCN(C(=O)CCc3nc(-c4ccccc4C(F)(F)F)no3)CC2)c1 | -9% | ? | -2% | ? | ? | 0%
Cc1nc(-c2cccc(S(=O)(=O)N3CCC(C(=O)NCc4ccccc4Cl)CC3)c2)no1 | / | 18µM* | / | -88% | / | 0%
CC(=O)Nc1ccc(S(=O)(=O)N2CCN=C2SCc2cccc(C)c2)cc1 | 0% | ? | -1% | ? | i | i
O=C(Nc1nc(-c2ccncc2)cs1)c1ccc(S(=O)(=O)N2CCCCC2)cc1 | / | / | / | / | / | -3%
CCc1nc2c(OCCc3cccc(OC)c3)cccn2c1N(C)C(=O)c1cccs1 | ? | 21µM* | ? | ? | -1 | 21%
CCOC(=O)c1ccc(-c2ccc(/C=C(\C#N)c3nc4ccc(C)cc4[nH]3)o2)cc1 | / | 23µM* | / | 2.6µM* | / | ?
O=C(CC1CCCC1)NCCc1noc(Cc2ccccc2)n1 | / | / | / | / | / | 59%
CCOC(=O)Cn1nnc(-c2ccc(S(C)(=O)=O)cc2)n1 | 17% | 4% | 2% | -1% | -60* | -4%
Cc1cc(C)n(CCC(=O)N/N=C/c2ccc(O)cc2)n1 | 0% | -14% | 5% | -12% | -4 | 2%
COc1cc(/C=N/Nc2ccccc2C(F)(F)F)ccc1O | 3% | -2% | 2% | ? | -8 | ?
O=C(NNC(=O)c1cc(Br)ccc1O)c1csc(N2CCOCC2)n1 | -24% | ? | ? | 21µM* | 96 | /

Screening data as filed in PubChem BioAssay.
